According to PubChem BioAssay (Tox21):
Values without a mark were called inactive. Records with an inconclusive call do not appear. A call without a number means that no potency is given here. Calls of active or inactive are those of the source. Unless noted, the call rests on the fitted dose curve; in most records, active means well fitted curve in the direction sought with a large enough effect in the repeat runs; inconclusive means weak or mixed curves; inactive means no such curve, though single readings can be large; an effect the other way counts as inactive or inconclusive.

Experiments:
[1] = qHTS assay for small molecule agonists of the p53 signaling pathway (AID 651631; calls by dose curve; further: nearly all actives have a fitted effect of over 15% in size; further: potency means the concentration at half of the fitted maximal effect)
Outline: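 We treat p53RE-bla HCT-116 cells with compounds for 16 h at 37 °C, add LiveBLAzer B/G FRET substrate for 2 h at room temperature, and measure fluorescence intensity.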

[2] = qHTS assay for small molecules that induce genotoxicity in human embryonic kidney cells expressing luciferase-tagged ATAD5 (AID 651632); further: nearly all actives have a fitted effect of over 15% in size; further: potency means the concentration at half of the fitted maximal effect
Outline: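 Cells were seeded at 2,000 per well, dosed with compound, and incubated 16 hr at 37C in 5% CO2. Luciferase activity was then quantified after a 30 min room-temperature incubation with Amplite.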

[3] = qHTS assay for small molecule agonists of the p53 signaling pathway - cell viability (AID 651633; calls by dose curve;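 further: p53RE-bla HCT reporter cells with a stable beta-lactamase p53 reporter; series mostly up to about 83 µM; nearly all actives have a fitted effect of over 30% in size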)
Outline: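 p53RE-bla cells were treated with compound for 16 hours at 37 C. Cytotoxicity was then measured as CellTiter-Glo luminescence after 30 min at room temperature.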

[4] = qHTS assay for small molecule disruptors of the mitochondrial membrane potential - cell viability (AID 720634; calls by dose curve;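 further: human HepG2 liver cancer cells; series mostly up to about 83 µM; nearly all actives have a fitted effect of over 20% in size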)
Outline: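 Cytotoxicity was measured by ATP quantitation in HepG2 wells that had first been treated with compound for 1 hr and stained with m-MPI dye; CellTiter-Glo incubation was 30 min at room temperature.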

[5] = qHTS assay for small molecule disruptors of the mitochondrial membrane potential (AID 720635); further: potency means the concentration at half of the fitted maximal effect
Outline: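 HepG2 cells exposed to compound 1 hr at 37C, then Mito-MPS dye 30 min. Ratio read of aggregate (540/590 nm) versus monomer (490/535 nm) fluorescence.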

[6] = qHTS assay to test for compound auto fluorescence at 590 nm (red) in HepG2 cells (AID 720674)
Outline: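 Seeding: 2,000 HepG2 cells/well, MEM/10% FBS, overnight 37 C. Dosing: compound vs DMSO. Incubation: 1 hr, 37 C, 5% CO2. Read: fluorescence 540 ex/590 em, Rose Bengal sodium as red reference.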

[7] = qHTS assay to test for compound auto fluorescence at 535 nm (green) in HepG2 cells (AID 720675)
[8] = qHTS assay to test for compound auto fluorescence at 460 nm (blue) in HEK293 cells (AID 720678)
Outline: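 Blue read-out at excitation 405 nm and emission 460 nm follows overnight compound exposure of HEK293 cells at 37C in 5% CO2. Activity is given as auto fluorescence equivalency to triamterene.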

[9] = qHTS assay to test for compound auto fluorescence at 590 nm (red) in HEK293 cells (AID 720679)
Outline: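 Red channel, Ex/Em 540/590nm; signal expressed as equivalency to Rose Bengal sodium. HEK293, 2,000 cells/well, 10% dialyzed FBS; 23 nL compound pinned after 4-5 hr attachment; overnight 37C/5% CO2 before reading.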

[10] = qHTS assay for small molecules that induce genotoxicity in human embryonic kidney cells expressing luciferase-tagged ATAD5 - cell viability (AID 651634; calls by dose curve; further: nearly all actives have a fitted effect of over 25% in size)
Outline: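 Cells (HEK293T, luciferase-tagged ATAD5) are seeded at 2,000 per well, dosed with compound or DMSO vehicle, and incubated 15.5 hr at 37C and 5% CO2. CellTiter-Fluor is added for 30 min before fluorescence is measured.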

Compound | Potency [1] | Potency [2] | Potency [3] | Potency [4] | Potency [5] | fluorescence, relative to Rose Bengal [6] | fluorescence, % of fluorescein control [7] | fluorescence, % of triamterene [8] | fluorescence, % of fluorescent control [9] | Potency [10] | outcome [6] | outcome [8] | outcome [9] | outcome [7]
Cc1c(-c2ccccc2)oc2c(C(=O)OCCN3CCCCC3)cccc2c1=O | inactive | inactive | inactive | inactive | inactive | 0.822% [at 18.6 µM] | 0.273% [at 18.6 µM] | -0.209% [at 18.6 µM] | 0.0102% [at 18.6 µM] |  |  |  |  | 
CS(=O)(=O)c1ccc([C@@H](O)[C@@H](CF)NC(=O)C(Cl)Cl)cc1 | inactive | inactive | inactive | inactive | inactive | -0.165% [at 18.6 µM] | -0.0021% [at 18.6 µM] | -0.0281% [at 18.6 µM] | 0.0865% [at 18.6 µM] |  |  |  |  | 
OC[C@H]1O[C@@H](O[C@H]2[C@H](O)[C@@H](O)[C@H](O)O[C@@H]2CO)[C@H](O)[C@@H](O)[C@H]1O | inactive | inactive | inactive | inactive |  |  |  |  |  | inactive | inactive | inactive | inactive | 
COc1cc2c(cc1N)oc1ccccc12 | inactive | inactive | inactive |  |  |  |  |  |  | inactive | inactive | inactive | inactive | inactive
COC(C)CCO (stereo unspecified) | inactive | inactive | inactive |  |  |  |  |  |  | inactive | inactive | inactive |  | 
CC(C)Nc1nc(N)nc(Cl)n1 | inactive |  | inactive | inactive | inactive |  |  |  |  | inactive | inactive |  |  | 
Nc1ccc(Oc2ccc(N)c(N)c2)cc1 |  | 30.6 µM (active) | inactive | inactive | 17.2 µM (active) |  |  |  |  | inactive | inactive | inactive |  | inactive
CC(C)OC(C)C | inactive | inactive | inactive | inactive |  |  |  |  |  | inactive | inactive |  | inactive | inactive
Cc1ccsc1C(=CCCN1CCC[C@@H](C(=O)O)C1)c1sccc1C | inactive | inactive | inactive | inactive |  |  |  |  |  | inactive | inactive |  | inactive | inactive
CCc1cc(Cl)c(OC)c(C(=O)NC[C@@H]2CCCN2CC)c1O | inactive | inactive | inactive | inactive |  |  |  |  |  | inactive | inactive | inactive | inactive | 
O=C1CCN(c2ccccc2)N1 | inactive | inactive | inactive | inactive | inactive |  |  |  |  |  | inactive | inactive |  | inactive
COC(=O)c1ccc2cc(C(=O)OC)ccc2c1 | inactive | inactive | inactive | inactive |  | 0.064% [at 18.6 µM] | -0.0327% [at 18.6 µM] |  | 0.496% [at 18.6 µM] | inactive |  |  |  | 
Cc1cc2nc(N)sc2cc1C | inactive |  | inactive | inactive | 49 µM (active) |  |  |  |  | inactive | inactive | inactive | inactive | 
COc1ccc(S(=O)(=O)Nc2nnc(CC(C)C)s2)cc1 | inactive | inactive | inactive | inactive |  |  |  |  |  | inactive | inactive |  | inactive | inactive
COc1ccccc1OCC(O)COC(N)=O (stereo unspecified) | inactive | inactive | inactive |  | inactive | -0.267% [at 18.6 µM] | 0.0143% [at 18.6 µM] |  | 0.0645% [at 18.6 µM] | inactive |  |  |  | 
CC1=CC(=O)CC(C)(C)C1=O | inactive | inactive | inactive | inactive |  |  |  |  |  | inactive | inactive |  | inactive | 
CC(C)NC[C@@H](O)COc1cccc2ccccc12 | inactive |  | inactive | inactive |  |  |  |  |  | inactive | inactive |  | inactive | 
CC[C@H]1CC[C@H](NCc2cc3c(cc2OC)[C@H]2C[C@H]2C(=O)N3C)[C@H](c2ccccc2)N1 | 6.86 µM (active) |  | inactive | inactive | inactive |  |  |  |  |  | inactive |  | inactive | inactive

Compound | Potency [1] | Potency [2] | Potency [3] | Potency [4] | Potency [5] | fluorescence, relative to Rose Bengal [6] | fluorescence, % of fluorescein control [7] | fluorescence, % of triamterene [8] | fluorescence, % of fluorescent control [9] | Potency [10] | outcome [6] | outcome [8] | outcome [9] | outcome [7]
O=[N+]([O-])c1nccn1CO[C@@H](CO)[C@H](O)CO |  | inactive | inactive | inactive | inactive |  |  |  |  | inactive | inactive | inactive |  | inactive
ClC(Cl)Cl | inactive |  | inactive | inactive | inactive |  |  |  |  | inactive | inactive |  |  | 
Cc1ncc(CO)c(CN)c1O | inactive | inactive | inactive | inactive |  |  |  |  |  | inactive | inactive | inactive | inactive | 
OCCN1CCN(CCO)CC1 | inactive | inactive | inactive | inactive |  |  |  |  |  | inactive | inactive | inactive | inactive | 
CC(C)NCC(O)COc1ccc(CCOCC2CC2)cc1 (stereo unspecified) | inactive |  | inactive | inactive | inactive |  |  |  |  | inactive | inactive | inactive | inactive | 
CCC/C=C/CO |  | inactive | inactive | inactive |  |  |  |  |  | inactive | inactive | inactive | inactive | inactive
CN1CCN(C2=Nc3ccccc3Oc3ccc(Cl)cc32)CC1 |  | inactive | inactive | inactive |  | 0.128% [at 18.6 µM] | -0.116% [at 18.6 µM] | 0.0075% [at 18.6 µM] | 0.151% [at 18.6 µM] | inactive |  |  |  | 
CCCCCCCOC(=O)CCC |  | inactive | inactive | inactive | inactive |  |  |  |  | inactive | inactive |  | inactive | inactive
O=C(O)CN(CCN(CC(=O)O)CC(=O)O)CCN(CC(=O)O)CC(=O)O |  | 26.6 µM (active) | inactive | inactive | inactive |  |  |  |  | inactive | inactive | inactive | inactive | inactive
CN(C)CCOc1ccccc1Cc1ccccc1 |  | inactive | inactive | inactive | 2.66 µM (active) |  |  |  |  | inactive | inactive | inactive | inactive | inactive
CCCCC(CC)COC(=O)COc1cc(Cl)c(Cl)cc1Cl (stereo unspecified) |  | inactive | inactive | inactive |  |  |  |  |  | inactive | inactive |  |  | inactive
CN1CCN(C2=Nc3cc(F)ccc3Cc3ccccc32)CC1 |  | inactive | inactive | inactive |  |  |  |  |  | inactive | inactive | inactive | inactive | inactive
CCCCN1C[C@H](O)[C@@H](O)[C@H](O)[C@H]1CO |  | inactive | inactive | inactive |  |  |  |  |  | inactive | inactive | inactive | inactive | inactive
CCCCNc1ccc(C(=O)OCCN(CC)CC)cc1 |  | inactive | inactive | inactive | inactive |  |  |  |  | inactive | inactive | inactive | inactive | inactive
O=c1oc2c(O)c(O)cc3c(=O)oc4c(O)c(O)cc1c4c23 |  | inactive | inactive | inactive | inactive |  |  |  |  | inactive | inactive | inactive | inactive | inactive
CCOC(=O)CS |  | inactive | inactive | inactive |  |  |  |  |  | inactive | inactive | inactive |  | inactive
CC1CN(c2ccccc2)NC1=O (stereo unspecified) |  | inactive | inactive | inactive |  |  |  |  |  | inactive | inactive | inactive | inactive | inactive
CCCNC(C)(C)COC(=O)c1ccccc1 |  | inactive | inactive | inactive | inactive |  |  |  |  | inactive | inactive | inactive |  | inactive
